# IL-1B inflam inh – inflammasome signaling inhibition, IL-1 beta readout; 4.7% of 360,000 active; activity change, % at 57.5 µM; THP-1 LPS/ATP IL-1B secretion, AlphaLISA, 16 h; hits give low values; AID 743279; in the data active = activity change below about -50%; inconclusive = mostly about -30% to -49%
#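 Secreted IL-1B measured by AlphaLISA bead assay after 16 h compound exposure of THP-1 cells; compounds (final up to 57.5 uM) added 1 h before LPS (250 ng/mL) and ATP (1.25 mM) stimulation; lower signal means less secretion.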
# DT40 TDP1 CPT – DT40-hTDP1 cell growth loss with CPT | chicken DT40 Tdp1-/-;hTDP1 cells + 20 nM CPT, ATP luminescence, 48 h | Potency, µM (top dose mostly 46.2 µM), actives largely listed as inhibitors | 12% of 420,000 active; also: nearly all actives have a fitted effect of over 55% in size
#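 Chicken DT40 Tdp1-/- cells complemented with human TDP1, 400 cells/well, exposed to compounds plus 20 nM camptothecin for at least 48 h at 37 C; viability read as ATP content by CellTiter-Glo luminescence.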
# TDP1 inh – blocks human tyrosyl-DNA phosphodiesterase 1 | Q9NUW8 | recombinant TDP1, AlphaScreen DNA substrate cleavage | Potency, µM (series often up to 130 µM), hits mostly inhibitors | 0.28% of 350,000 active; also: nearly all actives have a fitted effect of over 40% in size
# Target sequence (Q9NUW8 whole entry, looked up): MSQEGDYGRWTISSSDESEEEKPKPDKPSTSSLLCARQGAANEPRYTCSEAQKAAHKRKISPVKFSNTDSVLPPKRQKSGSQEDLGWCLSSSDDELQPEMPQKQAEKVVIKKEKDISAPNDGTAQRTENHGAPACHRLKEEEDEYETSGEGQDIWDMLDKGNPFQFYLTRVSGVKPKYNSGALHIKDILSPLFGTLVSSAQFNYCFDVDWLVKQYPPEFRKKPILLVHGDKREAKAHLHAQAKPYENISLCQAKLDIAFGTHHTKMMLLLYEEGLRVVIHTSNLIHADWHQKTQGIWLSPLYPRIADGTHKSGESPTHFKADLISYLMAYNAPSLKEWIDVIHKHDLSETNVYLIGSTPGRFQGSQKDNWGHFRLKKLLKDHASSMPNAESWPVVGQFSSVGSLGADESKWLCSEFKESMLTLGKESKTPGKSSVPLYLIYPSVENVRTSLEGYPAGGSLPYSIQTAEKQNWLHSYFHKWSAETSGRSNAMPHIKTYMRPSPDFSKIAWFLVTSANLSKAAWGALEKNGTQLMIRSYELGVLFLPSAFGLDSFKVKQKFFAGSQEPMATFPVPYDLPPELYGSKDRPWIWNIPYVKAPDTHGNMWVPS
#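 Steps: enzyme plus compound, 15 min RT; add biotin/phosphotyrosine-FITC oligonucleotide (15 nM final), react 5 min; add donor/acceptor beads (10 ug/ml final), 10 min; read AlphaScreen. Tdp1 at 1 nM final.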
# ELG1 repair inh – inhibitors of ELG1-dependent DNA repair in HEK293T cells | Potency, µM (doses to about 46.1 µM), usual class: inhibitors | AID 504467 | HEK293T ELG1-luciferase reporter, luminescence, 16 h; DNA damage induced by 5-fluorouridine | 2.3% of 330,000 active; also: nearly all actives have a fitted effect of over 55% in size
#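 Cells (2,000 per well) received 5-fluorouridine plus test compound or DMSO and were incubated 16 hr at 37 °C, 5% CO2. Luciferase activity was read by luminescence 30 min after ONE-Glo addition; signal suppression marked inhibition of damage-induced ELG1 function.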
# Giardia killer – Giardia lamblia killing. Giardia lamblia trophozoite viability. activity change, % at 7.66 µM, hits read low. 0.15% of 340,000 active. AID 540267; in the data active = activity change below about -80%; inconclusive = between about -30% and that limit;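 also: parasites exposed to compound for two days anaerobically before the ATP read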
#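 Luminescence from cellular ATP indicates surviving trophozoites (100 cells/well) following 48 hrs anaerobic compound treatment at 37 deg C; signal develops 15-30 min at room temperature.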
# TDP1 cell noCPT – qHTS for Inhibitors of human tyrosyl-DNA phosphodiesterase 1 (TDP1): qHTS in cells in absence of CPT. DT40 Tdp1-/- hTDP1 cells, no CPT, ATP luminescence, 48 h. Potency, µM (doses to about 46.2 µM), hits mostly inhibitors. 15% of 420,000 active; also: nearly all actives have a fitted effect of over 55% in size
#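 A cellular qHTS used chicken DT40 cells lacking endogenous Tdp1 but carrying stably transfected human TDP1. Compounds were applied without camptothecin, and cell growth kinetics were judged by ATP-dependent luminescence after ≥48 hr.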
# A number is an active result; – = inactive; ? = inconclusive; · = no result shown; [ ] = another dose, or the depositor's remark. A selection: hits, their analogues and other compounds. The true share with any hit is near 19%. Unless noted, calls follow the shape of the dose curve; as a rule, active = well fitted curve in the direction sought with a large enough effect; inconclusive = small, poorly fitted or top-dose-only effect, or another doubt; inactive = no such curve, though single readings can be large; an effect the other way counts as inactive or inconclusive.
SMILES,IL-1B inflam inh,DT40 TDP1 CPT,TDP1 inh,ELG1 repair inh,Giardia killer,TDP1 cell noCPT
C/C(=N\Nc1nc2ccccc2s1)c1ccc2c(c1)OCO2,–,?,–,?,–,–
S=C(NCc1cccnc1)c1ccccc1,–,–,·,–,–,?
COc1ccc(CN2C(=O)CN(C3CCCCCC3)C(=O)C2c2ccc(OC)c(OC)c2)cc1 (stereo unspecified),–,?,–,–,–,–
O=C(C1=C[C@@H](c2ccccc2)C[C@@H](OCc2ccc(CO)cc2)O1)N1CCCCCCC1,–,?,–,–,–,?
Cc1cc(Cl)ccc1OCC(=O)NCCC(=O)O,–,–,–,–,–,?
C=C1CCN([C@@H](Cc2ccccc2)C(=O)NCCCc2ccccc2)S(=O)(=O)c2ccccc21,–,23µM,·,·,–,?
N#C/C(=C\c1cccc(O)c1)c1nc2ccccc2o1,–,–,–,–,–,–
COc1ccc(NC(=O)CSc2nnc(Cn3cnc4ccccc43)o2)cc1,–,–,–,?,–,–
O=[N+]([O-])c1ccc2nc[nH]c2c1,–,–,–,·,–,–
CC1CC(C)CN(c2ncc3c(n2)CC(c2ccccc2)CC3=O)C1 (stereo unspecified),–,12µM,–,–,–,10µM
COc1cc(NS(=O)(=O)c2ccc(NC(=O)c3ccc(Cl)cc3Cl)cc2)nc(OC)n1,·,?,–[12.3 µM],·,·,–
CCCCc1ccc(S(=O)(=O)NCCCN2CCCC2=O)cc1,–,?,–,–,–,13µM
CCc1ccc(NC(=S)Nc2cccc3cnccc23)cc1,–,?,–,?,–,15µM
Cc1ccccc1OCCCCn1cnc2ccccc21,–,11.6µM,–,?,–,13µM
Cc1nn(C)c(Nc2ccc(Br)cc2)c1Br,-55,15µM,–,?,–,18µM
CCC(C)NC(=O)c1cnn(-c2cccc(F)c2)c1-n1cccc1 (stereo unspecified),·,20.6µM,–,·,·,16.4µM
O=C(Nc1ccc(-c2csnn2)cc1)C(Cl)(Cl)Cl,?,16.4µM,–,–,–,7.31µM
COc1ccc(CNC(=O)N2CCN(c3ccccc3)CC2)cc1,–,–,–,–,–,–
CCn1c(C)c(C)c2cc(C(=O)N3CCc4ccccc4C3)ccc21,–,?,–,?,–,15µM
Cc1cccc(-n2nnc(-c3nc(-c4cccs4)no3)c2N)c1,·,–,–,·,·,–
CCN(CC)S(=O)(=O)c1ccc(N2CCOCC2)c(NC(=O)CNCCc2ccccc2)c1,–,18µM,–,?,–,18µM
Cc1ccc(S(=O)(=O)c2nc(-c3ccccc3Cl)oc2N2CCCCCC2)cc1,·,23µM,·,·,·,18µM
CN(C[C@H](c1ccccc1)N(C[C@H](Cc1ccccc1)N(CCc1ccccc1)N=O)N=O)N=O,–,18µM,–,–,–,?
CCN(c1ccccc1)C(CNS(=O)(=O)c1ccccc1)c1ccccc1 (stereo unspecified),·,18µM,–,·,·,?
O=C(NCc1nc2ccccc2[nH]1)C1=C[C@H](c2coc3ccccc3c2=O)C[C@H](OCCCCO)O1,–,21µM,·,·,–,?
SMILES,IL-1B inflam inh,DT40 TDP1 CPT,TDP1 inh,ELG1 repair inh,Giardia killer,TDP1 cell noCPT
CC(C)c1c(C(=O)NCCN2CCOCC2)cnn1-c1nccc(-c2cccs2)n1,·,–[9.04 µM],·,·,·,?
CCOc1ccc(N2C(=O)N(Cc3c(F)cccc3Cl)c3ccccc3S2(=O)=O)cc1,·,–,–,·,·,?
O=C1CN(C(=O)c2cc(Br)c(Br)s2)c2ccccc2N1,–,?,–,?,–,13µM
NS(=O)(=O)c1ccc(CCNC(=O)CSc2nc3ccccc3c(=O)n2CCC(=O)N2CCCCC2)cc1,–,–,–,–,–,–
CCc1cccc(NS(=O)(=O)c2cc(-c3cnc(C)o3)ccc2OC)c1,·,?,–,·,·,?
COc1cc2c(cc1OC)-c1cc(Nc3ccc4c(c3)OCCO4)nc(=O)n1CC2,-70,–,–,?,–,?
O=C(COC(=O)c1cccc(OC(F)F)c1)NCC1CCCO1 (stereo unspecified),–,–,–,–,–,–
O=C(O)c1ccc(S(=O)(=O)N(CCc2ccccc2)Cc2ccc(Cl)cc2)cc1,–,–,·,?,–,–
COc1ccc(C)cc1NC(=O)COc1cc(=O)n(C)c2ccccc12,·,–,–,·,·,–
Cc1ccc(OCC(=O)Nc2ccccc2C(=O)OCc2cc(=O)n3c(C)csc3n2)cc1,·,16µM,–,·,·,21µM
Cc1ccc(S(=O)(=O)Nc2cccc(C(=O)NCc3ccccn3)c2)cc1F,–,–,·,?,–,–
Cc1ccc(C(=O)N(Cc2nc(-c3ccc(C)cc3)no2)C(C)C)cc1,–,?,–,–,–,16µM
CCCS(=O)(=O)N1CC(=O)N(c2cccc(F)c2)C(C)(C(=O)NC2CCCCCC2)C1 (stereo unspecified),·,–,–,·,·,–
CCCC(=O)N(CC(=O)Nc1sc(C)c(C)c1C(N)=O)Cc1ccccc1,–,12µM,–,?,–,6.5µM
COc1cc(C(=O)NC(=S)Nc2ccc3c(c2)C(=O)N(C)C3=O)cc(OC)c1OC,–,–,–,–,–,3.66µM
CCc1nc2c(OCc3c(C)noc3C)cccn2c1N(C)C(=O)C(C)C,–,?,·,·,·,?
CCOC(=O)[C@]12CCC=C1N(Cc1ccc(Cl)cc1Cl)C(=O)[C@H](CC(=O)NCc1ccc(C)o1)C2,·,?,·,·,·,18.4µM

# Source: PubChem BioAssay (National Center for Advancing Translational Sciences (NCATS))
